system: MAP2K5

Structure (SMILES) | Kinases covered
Cc1ccc(C(=O)Nc2ccc(Nc3ccnc4cc(-c5ccccn5)ccc34)cc2O)cc1 [GW440146] | MAP2K5
COc1cc2nccc(Nc3ccc(OCc4ccc(NC(C)=O)cc4)cc3)c2cc1OC [GW440135] | MAP2K5
COc1cc2ncn(-c3cc(OCC4CCCO4)c(C(N)=O)s3)c2cc1OC (stereo not shown) [GSK204607] | MAP2K5
COc1cc(Nc2nccc(N3CCC(NC(=O)Nc4cc(C)ccc4C)C3)n2)cc(OC)c1OC (stereo not shown) [GSK1379762] | MAP2K5

system: MAPK10

Structure (SMILES) | Kinases covered
CCc1nc(-c2cccc(C)c2)c(-c2ccncc2)s1 [TPKI-106] | MAPK10
O=C(O)/C=C/C(=O)O.OCCCNc1nccc(-c2c(-c3ccc(F)cc3)nn3cc(C(F)(F)F)ccc23)n1 [GW569293E] | MAPK10
CCC(=O)c1c(-c2ccccc2)c2cc(Cl)ccc2c(=O)n1Cc1cc(S(C)(=O)=O)n(CC(N)=O)n1 [TPKI-105] | MAPK10
Nc1nccc(-c2c(-c3ccc(F)cc3)ncn2C2CCN(Cc3ccccc3)CC2)n1 [SB-219980] | MAPK10
COC(=O)c1c(-c2ccccc2)c2cc(Br)ccc2c(=O)n1Cc1ccc(S(C)(=O)=O)cc1 [TPKI-100] | MAPK10
Fc1ccc(-c2nn3ccccc3c2-c2ccncc2)cc1 [GW434756X] | MAPK10

Reference: paper PMC7826789 (International Journal of Molecular Sciences, 2021)
